# Laboratory results as given in PubChem BioAssay (NCI).
# Compounds without any hit were thinned out: in the full panel of roughly 83,000, 20% have a hit.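 Cell lines were cultured in 96-well plates, exposed to a single compound concentration, and assessed for percent growth 48 hours later.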 Values without a mark were called inactive. Active and inactive are the calls of the source. Rule for the calls: active = growth percent below 10; inactive = the rest.
# Legend:
# Test in all cases: NCI-60 one-dose screen, 48 h (100 = growth as untreated, 0 = no growth, -100 = all killed)
# Conditions in all cases: 10 µM unless noted
# NCI-H23 lung = system: NCI-H23 lung
# NCI-H226 lung = system: NCI-H226 lung
# NCI-H322M lung = system: NCI-H322M lung
# HOP-62 NSCLC = system: HOP-62 NSCLC
# NCI-H460 lung = system: NCI-H460 lung
# HOP-92 NSCLC = system: HOP-92 NSCLC
# NCI-H522 lung = system: NCI-H522 lung
# A549/ATCC NSCLC = system: A549/ATCC NSCLC
# 786-0 renal = system: 786-0 renal
# COLO 205 colon = system: COLO 205 colon
SMILES,growth (NCI-H23 lung),growth (NCI-H226 lung),growth (NCI-H322M lung),growth (HOP-62 NSCLC),growth (NCI-H460 lung),growth (HOP-92 NSCLC),growth (NCI-H522 lung),growth (A549/ATCC NSCLC),growth (786-0 renal),growth (COLO 205 colon)
O=C1C(=O)c2c(nc3ncccn23)-c2ccccc21,-49.4% (active),-83.2% (active),-96.7% (active),-90.4% (active),-49.3% (active),-84.1% (active),-60.7% (active),-35.6% (active),-94.9% (active),-70.7% (active)
O=[N+]([O-])c1cccc(-c2nc(-c3ccc(Cl)cc3Cl)cn2-c2ccccc2)c1,20.8%,18%,157%,-75.4% (active),-76.4% (active),12.6%,12.8%,-32.9% (active),-99.5% (active),-36.5% (active)
Cc1ccc2[nH]c(=S)n(-c3ccc(S(=O)(=O)Nc4ccc(Cl)nn4)cc3)c(=O)c2c1,101%,98.9%,110%,104%,104%,104%,92.5%,103%,60.7%,110%
CC(=O)c1cccc(NS(=O)(=O)c2cccc(C(=O)Nc3ccc(Br)cc3)c2)c1,29.4% [25 µM],49.3% [25 µM],73.4% [25 µM],68.9% [25 µM],63.4% [25 µM],33.9% [25 µM],48.8% [25 µM],58% [25 µM],56.2% [25 µM],61% [25 µM]
Fc1ccc2nc3c(cc2c1)CSc1nnc(-c2ccc[nH]c2=S)n1N3,92.7%,93.3%,106%,93.3%,105%,78.1%,86.8%,108%,89.7%,115%
C=C1C(=O)O[C@H]2[C@H]1CC/C(COC(=O)CCCc1c[nH]c3ccccc13)=C\CC[C@@]1(C)O[C@@H]21,65.9%,76.7%,104%,89.8%,85.9%,44.6%,39.9%,72%,14.2%,64.8%
O=C(Nc1ccc2ncnc(Nc3ccc(Oc4cccc(F)c4)c(Cl)c3)c2c1)c1ccc(CN2CCOCC2)cc1,20.1%,52%,60.7%,17.9%,38.8%,53.9%,6.89% (active),33.6%,42.2%,40.1%
CC(=O)OCC(=O)[C@@]1(O)CC[C@H]2[C@@H]3CC(=C(Br)Br)C4=CC(=O)CC[C@]4(C)[C@H]3C(=O)C[C@@]21C,88.6%,92.1%,88.5%,71.9%,103%,87.3%,66.6%,65.1%,85.1%,99.5%
CCCCCCC/C=C/[C@H]1O[C@]2(O)C(=O)C=C3C[C@@H](O[C@@H]4O[C@H](CO)[C@@H](O)C(O)[C@@H]4O)C[C@@H]3[C@H]2C=C1C (stereo not given in full),43.6%,-20.8% (active),54.3%,1.36% (active),38.3%,11.8%,-57.6% (active),59.8%,-52.4% (active),11.8%
O=C(Nc1ccc2cc3ccc(NC(=O)N4CCCCCC4)cc3nc2c1)N1CCCCCC1,-39% (active),-58.5% (active),31.4%,-47.4% (active),-55.6% (active),-77.8% (active),-70.4% (active),-11.3% (active),-57.9% (active),-48.8% (active)
Clc1nc(Cl)c2ncn(CCOCCn3cnc4c(Cl)nc(Cl)nc43)c2n1,-78.5% (active),-74.2% (active),-97.1% (active),-71.8% (active),-62.8% (active),-93.2% (active),-85.4% (active),-76.2% (active),-92.9% (active),-65.2% (active)
COc1ccc(C(=O)c2cc3c(N)c(C(=O)Nc4ccc(Cl)cc4)sc3nc2C)cc1,89.7%,57.1%,87.1%,37.5%,68.4%,78.2%,43.8%,77.1%,81.6%,85.8%
C=C(C)[C@H]1CC/C(C)=C/CC[C@]2(C)O[C@H]2CC/C(COC(=O)[C@@H](OC(C)=O)[C@H](NC(=O)c2ccccc2)c2ccccc2)=C\[C@@H]1O,98.5%,95%,104%,97.6%,89%,59.4%,59.5%,87.3%,85.1%,113%
C=C(C)[C@@H]1CC[C@]2(C=O)CC[C@]3(C)[C@H](CC[C@@H]4[C@@]5(C)CCCNC(C)(C)[C@@H]5CC[C@]43C)[C@@H]12,78.7%,91.7%,91.5%,94.5%,16.7%,54.5%,84.1%,62.2%,80.9%,-78.8% (active)
OC(c1ccccc1)c1ccccn1 (stereo not given),107%,97.8%,102%,104%,107%,94.4%,84.6%,77.1%,97.2%,108%
Cc1nc2sc(C(=O)Nc3cccc(Br)c3)c(N)c2cc1C(=O)c1ccc(C(F)(F)F)cc1,75.1%,92%,65.7%,60.6%,63.7%,80%,84.7%,74.7%,86.4%,86.7%
CN1C(=O)N(C)[C@H]2NC(NN)=N[C@H]21,103%,93.3%,91.2%,98.8%,103%,90.3%,102%,97.9%,99.8%,104%
COc1ccc2c(Nc3ccc(NS(C)(=O)=O)cc3)c3ccccc3nc2c1,-18.6% (active),-27.1% (active),9.34% (active),-0.998% (active),-21.8% (active),-16.6% (active),-58.6% (active),-71.2% (active),18.4%,-74.1% (active)
CCCCOc1ccc(/C=N/Nc2cc(C)nc3ccc(Cl)cc23)cc1,60%,88.9%,51.6%,27.1%,-62.8% (active),68.7%,-25.4% (active),10.1%,-80.9% (active),-66.6% (active)
C[C@]12CCc3nc(Nc4cccc(O)c4)sc3C1=CC[C@@H]1[C@@H]2CC[C@]2(C)/C(=N\NC(N)=S)CC[C@@H]12,57.3%,91.8%,73.5%,32%,21.3%,52.1%,-12.2% (active),59.3%,-36% (active),42.7%
Cc1ccc(C2C3CC4CCCCC4N3[C@@]3(C(=O)Nc4cc(Cl)ccc43)C2C(=O)c2nc3ccccc3[nH]2)cc1 (stereo not given in full),57.8%,62.7%,63.3%,66.5%,15.9%,44.1%,54%,31.1%,35.2%,30.6%
[2H]C1([2H])NC([2H])([2H])C([2H])([2H])N(c2ccc(Nc3ncc4cc(C(=O)N(C)C)n(C5CCCC5)c4n3)nc2)C1([2H])[2H],69.9%,71.2%,78.7%,60.3%,62.7%,76.1%,82.7%,51.5%,61.1%,38.3%
CC(=O)Nc1ccc(C(=O)Nc2cc(-c3ccccc3)ccc2N)cc1,86.4%,124%,79.5%,67.7%,59.7%,69.2%,55.6%,74.2%,97.9%,35.5%
